Source: PubChem BioAssay (The Scripps Research Institute Molecular Screening Center)
TEAD-YAP block: TEAD-YAP interaction inhibition, primary screen, TEAD-YAP interaction inhibitor project, luminescence, HEK-TIYL cells; TEAD-Gal4/YAP UAS-luciferase luminescence; inhibition, % at 9.12 µM; hit rate 1.4% among 640,000; AID 1259422, 2018; in the data active means inhibition above about 32%;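 further: 0% = median of test compound wells and 100% = reference inhibitor wells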
MITF inh: MITF inhibitors, primary screen, biochemical, AlphaScreen, human; hit rate 0.91% among 650,000; Microphthalmia-associated transcription factor (Homo sapiens), O75030; AID 1259374, 2018; AlphaScreen MITF homodimerization, bead proximity signal; inhibition, % at 2.6 µM; in the data active means inhibition above about 50%;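 further: 0% = vehicle wells with protein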
Target sequence (O75030 whole entry, looked up): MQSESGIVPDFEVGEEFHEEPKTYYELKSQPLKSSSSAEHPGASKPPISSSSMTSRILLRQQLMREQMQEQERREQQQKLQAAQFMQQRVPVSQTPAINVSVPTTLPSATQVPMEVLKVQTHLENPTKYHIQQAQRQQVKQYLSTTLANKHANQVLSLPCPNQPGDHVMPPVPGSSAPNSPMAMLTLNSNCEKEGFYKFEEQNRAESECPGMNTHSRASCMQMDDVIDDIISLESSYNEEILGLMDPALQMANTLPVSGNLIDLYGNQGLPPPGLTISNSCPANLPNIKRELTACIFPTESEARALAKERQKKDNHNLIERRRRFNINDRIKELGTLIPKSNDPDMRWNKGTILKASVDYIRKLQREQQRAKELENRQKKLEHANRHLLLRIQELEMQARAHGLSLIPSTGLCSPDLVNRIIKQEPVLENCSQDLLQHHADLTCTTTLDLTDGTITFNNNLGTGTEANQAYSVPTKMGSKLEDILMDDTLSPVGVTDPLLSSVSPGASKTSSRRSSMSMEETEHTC
FBW7 act: FBW7 E3 ligase activators, primary screen, biochemical, AlphaScreen, human; F-box/WD repeat-containing protein 7 (Homo sapiens), Q969H0; AlphaScreen FBW7–phospho-cyclin E peptide binding, activator screen; normalized activity (activation), % at 26.1 µM; hit rate 0.13% among 650,000; AID 1259310, 2017; in the data active means normalized activity above about 1.9%;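 further: purified mutant Fbw7 with reduced substrate affinity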
GPR151 ag: activators of human GPR151, primary screen, cell-based, PathHunter beta-arrestin, luminescence; G-protein coupled receptor 151 (Homo sapiens), Q8TDV0; activation, % at 11.2 µM; PathHunter beta-arrestin GPR151 cells; hit rate 1% among 650,000; in the data active means activation above about 4.9%;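 further: 0% = median of compound wells and 100% = cells with positive control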
Active calls of the source: *; ! = not confirmed by another sample. Shown are actives, neighbours in structure and some others; about 3.4% of the full set was active somewhere.

For O=C(Nc1ccccc1F)N1CCC(CO)(Cc2cccc(F)c2)CC1 the results were TEAD-YAP block -14.4, MITF inh 9.1, FBW7 act -0.1 and GPR151 ag -0.7.
`COC(=O)Cn1nnc2c(cnn2-c2ccccc2)c1=O` gave TEAD-YAP block -39.1, MITF inh 9.7, FBW7 act 0.8 and GPR151 ag -2.5.
`COc1ccccc1-n1c(C)c(C)n2c3c(=O)n(Cc4ccc(F)cc4)c(=O)n(C)c3nc12` gave TEAD-YAP block 3.6, MITF inh -10.0, FBW7 act 0.0 and GPR151 ag -0.2.
For COc1ccc(C(c2ccc3cccnc3c2O)N2CCCC2)cc1 (centres undefined) the results were TEAD-YAP block 83.8*, MITF inh 19.4, FBW7 act -0.2 and GPR151 ag -0.1.
For O=C(CSc1nnc(-c2cccnc2)o1)c1ccc2ccccc2c1 the results were TEAD-YAP block -2.2, MITF inh 0.4, FBW7 act 0.0 and GPR151 ag -0.3.
Screening Cc1csc(NC(=O)c2cc([N+](=O)[O-])ccc2Sc2nnnn2C)n1 returned TEAD-YAP block 38.9*, MITF inh 1.9, FBW7 act -0.2 and GPR151 ag 2.3.
N#Cc1c(Nc2ccccc2)cc[nH]c1=S was read as TEAD-YAP block -15.8, MITF inh -10.2, FBW7 act -0.1 and GPR151 ag -0.7.
O=C(Nc1nnc(C23CC4CC(CC(C4)C2)C3)s1)c1ccccc1 was read as TEAD-YAP block 42.3*, MITF inh 13.1, FBW7 act 0.1 and GPR151 ag -0.1.
`Nc1nc(NCCOc2ccccc2)cc(Nc2ccccc2)n1` gave TEAD-YAP block -13.1, MITF inh 2.0, FBW7 act -0.3 and GPR151 ag 0.8.
`Cc1nc(N2CCN(C)CC2)c2c(C)c(C(=O)Nc3cc(C)on3)sc2n1` gave TEAD-YAP block 2.9, MITF inh 1.4, FBW7 act 0.1 and GPR151 ag 1.7.
For CCN(CC)c1ccc2c(c1)OC(N)=C(C#N)C2c1cccs1 (centres undefined) the results were TEAD-YAP block 53.4*, MITF inh -3.4, FBW7 act -0.1 and GPR151 ag -1.1.
For Cc1ccc2c(c1)N(CCCC(=O)Nc1ccc(Br)cc1F)C(=O)CO2 the results were TEAD-YAP block 0.9, MITF inh 2.5, FBW7 act 0.4 and GPR151 ag -0.9.
Cc1ccc(N(CCC#N)C(=O)CCl)cc1 was read as TEAD-YAP block 76.6*, MITF inh 10.4, FBW7 act -0.1 and GPR151 ag 4.4.
Screening COc1ccc(Nc2nc(N3CCN(c4ccccc4OC)CC3)nc3[nH]ncc23)cc1 returned TEAD-YAP block 1.8, MITF inh -3.0, FBW7 act -0.2 and GPR151 ag 1.9.
`Cc1ccc(S(=O)(=O)Nc2ccccc2C(=O)Nc2nc(-c3ccc(Cl)cc3)cs2)cc1` gave TEAD-YAP block 52.9*, MITF inh 2.5, FBW7 act 0.1 and GPR151 ag 1.0.
Cc1cc(=O)[nH]c(-n2[nH]c(C)c(Cc3ccccc3)c2=O)n1 was read as TEAD-YAP block 1.7, MITF inh 15.3, FBW7 act 0.0 and GPR151 ag -0.8.
For O=C(O)C(O)C(O)C(O)C(O)C(=O)O (centres undefined) (tested in a mixture with another compound) the results were MITF inh -3.8, FBW7 act 0.0 and GPR151 ag -0.4.
Screening O=S(=O)(Cc1ccccc1)N1CCN(CC2CC3C=CC2C3)CC1 (centres undefined) returned TEAD-YAP block 1.2, MITF inh 37.1, FBW7 act 0.0 and GPR151 ag 0.5.
For CCCCCOc1ccc(C(=O)Nc2cc(C)on2)cc1 the results were TEAD-YAP block -13.6, MITF inh 6.0, FBW7 act -0.1 and GPR151 ag -1.8.
For CC(C)(C)c1ccc(NC(=O)c2scc3c2CCCC3)cc1 the results were TEAD-YAP block 32.8*, MITF inh -17.3, FBW7 act 0.0 and GPR151 ag -0.2.
For COCCCNC(=O)c1ccc2c(c1)N=C(C)c1c(C)ccc(C)c1S2 the results were TEAD-YAP block 55.9*, MITF inh 8.2, FBW7 act 0.2 and GPR151 ag -0.1.
CCCN1C(=O)c2ccc(C(=O)Nc3ccc(O)cc3)cc2C1=O was read as TEAD-YAP block 38.4*, MITF inh 9.6, FBW7 act -0.1 and GPR151 ag -1.1.
CC(=NCc1ccco1)c1c(C)[nH]n(-c2nc3ccccc3s2)c1=O was read as TEAD-YAP block 41.1*!, MITF inh 13.6, FBW7 act -0.2 and GPR151 ag -8.2.
Screening N#Cc1cc2cc3c(cc2nc1SCC(=O)NCCc1ccccc1)OCCO3 returned TEAD-YAP block 34.4*, MITF inh 17.6, FBW7 act 0.1 and GPR151 ag 1.1.
Cc1cc2nc3s/c(=C/c4ccc(N5CCN(C)CC5)c([N+](=O)[O-])c4)c(=O)n3c2cc1C was read as TEAD-YAP block 37.7*, MITF inh -6.0, FBW7 act 0.0 and GPR151 ag -1.7.
O=C(NCc1cccnc1)c1cccc(NCc2cccnc2)n1 was read as TEAD-YAP block 5.5, MITF inh 5.5, FBW7 act 0.0 and GPR151 ag -2.6.
`Oc1ccc(CCNc2nc(Nc3ccccc3)nc3c2ncn3-c2ccccc2)cc1` gave TEAD-YAP block 13.2, MITF inh -0.7, FBW7 act 0.0 and GPR151 ag -1.6.
CN(CCc1ccccc1)C(=O)c1ccc2c(c1)CC(c1nc3ccc(-c4ccnc(N)n4)cc3[nH]1)CO2 (centres undefined) was read as TEAD-YAP block 73.3*, MITF inh -14.3, FBW7 act 0.0 and GPR151 ag 2.0.
For CN(Cc1ccccc1)c1ncnc(N)c1[N+](=O)[O-] the results were TEAD-YAP block 0.1, MITF inh 3.8, FBW7 act -0.1 and GPR151 ag -0.5.
For COc1cc(C(Nc2cc(C)ccn2)c2ccc3ccc(C)nc3c2O)cc(OC)c1OC (centres undefined) the results were TEAD-YAP block 67.6*, MITF inh 20.8, FBW7 act -0.2 and GPR151 ag 0.9.
CCN1CCN(CC(=O)c2cc(C)n(-c3ccc(F)cc3)c2C)CC1 was read as TEAD-YAP block -6.2, MITF inh 79.5*, FBW7 act -0.1 and GPR151 ag 1.0.
O=C(COC(=O)c1ccc[n+]([O-])c1)Nc1ccc(OC(F)F)cc1 was read as TEAD-YAP block -1.1, MITF inh 12.6, FBW7 act 0.1 and GPR151 ag 1.4.
Screening CCOC(=O)CN=C(C)c1c(C)[nH]n(-c2nc3ccccc3s2)c1=O returned TEAD-YAP block 48.5*, MITF inh 3.8, FBW7 act 0.5 and GPR151 ag -9.6.
For CCCNc1nc(-c2ccc(OC)cc2)nc2c1ncn2-c1ccsc1 the results were TEAD-YAP block 6.2, MITF inh -2.0, FBW7 act 0.1 and GPR151 ag 0.1.
O=C(N1CCN(c2ccccc2F)CC1)N1c2ccccc2Sc2ccccc21 was read as TEAD-YAP block 63.6*, MITF inh 10.8, FBW7 act -0.1 and GPR151 ag 1.9.
Screening C[Si](C)(C)c1nnn(-c2ccc(Nc3nccc(-c4cccc(NS(C)(=O)=O)c4)n3)cc2)c1N1CCOCC1 returned TEAD-YAP block 32.7*, MITF inh 7.2, FBW7 act -0.2 and GPR151 ag 0.1.
Screening CC1CCN(C(=O)CC2(c3cccc(F)c3)CC(=O)N(C3CCCC3)C2=O)CC1 (centres undefined) returned TEAD-YAP block -18.6, MITF inh -14.5, FBW7 act -0.3 and GPR151 ag 1.3.
